The panel holds about 79,000 compounds, 15% with a hit somewhere; the sample as a whole holds those more often. Activity calls are given as the source filed them. Cut-off read from the data, not from the text of the source: active = growth inhibition above about 70%; inactive = the rest.

Drawing on PubChem BioAssay (NCI), this text covers growth inhibition for 39 compounds.

The nature of one assay: NCI Yeast Anticancer Drug Screen. Data for the bub3 strain (AID 167). The note with it: S. cerevisiae bub3 mutant strain, at 50.0 µM, stronger effect = higher value. The method, boiled down:
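Whole-cell yeast assay. The mutant strain was incubated with compounds, and growth inhibition was determined by comparison with vehicle-treated cells.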
Turning to `CC1N=C(c2ccccc2)C2(c3ccccc3)C(C)N12` (stereo not drawn), the growth inhibition was -10.3% (inactive).
As to `Nc1cccc2c1Cc1cc([N+](=O)[O-])ccc1-2`, the growth inhibition is 3.6% (inactive).
Consider `CC(C)NC(=O)N1C2C3CCC(C)(OC3(C)C)C21` (stereo not drawn), for which the growth inhibition is -14.9% (inactive).
Regarding `CN/N=C(/CCN1CCCC1)CC(c1ccccc1)c1c(O)c2ccccc2oc1=O` (stereo not drawn), the growth inhibition was 31.5% (inactive).
In the case of `O=C(NCCN1CCOCC1)c1cc(N(CCCl)CCCl)c([N+](=O)[O-])cc1[N+](=O)[O-]`, the growth inhibition is 33.1% (inactive).
Consider `CCOP(=O)(O)OCC`, for which the growth inhibition is 0.95% (inactive).
As to `Clc1cccc2ccccc12`, the growth inhibition is 3.4% (inactive).
Regarding `Cc1cccc(C)c1NC(N)=S`, the growth inhibition was 6% (inactive).
As for `CC(C(=O)c1ccccc1)N(C)C` (stereo not drawn), the growth inhibition was -19.7% (inactive).
As to `O=C1NC(=O)C(=Cc2ccco2)C(=O)N1`, the growth inhibition was -31.6% (inactive).
On the same count and under the same terms, the value for `Cn1c(O)c(N=NC(N)=S)c(=O)n(C)c1=O` was -20.3% (inactive); that for `Cn1c[n+](C)nn1` was -3.25% (inactive).
Still for that read-out and setting: the value for `CCC(=O)OC1(c2ccccc2)CCN(CCC(=O)c2ccccc2)CC1C` (stereo not drawn) was 27.1% (inactive).
As for `NC(=O)C(Cl)c1ccccc1` (stereo not drawn), the growth inhibition is -23.9% (inactive).
With `C1CCC(NC2CCCC2)CC1`, the growth inhibition is 12.4% (inactive).
For the compound `O=[As](O)(O)c1cccc(Cl)c1`, the growth inhibition was 1.9% (inactive).
As for `OC12CCC[N+]1(Cc1ccccc1)CCC2` (stereo not drawn), the growth inhibition is -0.55% (inactive).
Consider `NC(=O)Oc1cc(OC(N)=O)cc(N(CCCl)CCCl)c1`, for which the growth inhibition was 40% (inactive).
Same read-out and setting: the value for `CC1N2C3(c4ccccc4)OC(c4ccccc4)(c4ccccc43)C12c1ccccc1` (stereo not drawn) was 0.8% (inactive).
For `O=c1c(O)c(-c2ccccc2)oc2ccccc12.[Zr]`, the growth inhibition was 22.4% (inactive).
On to `CN1C(=O)C2(c3ccccc31)C1CC3C(CO1)C1C2C3(CO)CN1C#N` (stereo not drawn), for which the growth inhibition was -22.1% (inactive).
Consider `c1ccc(OP(Oc2ccccc2)(c2ccccc2)(c2ccccc2)c2ccccc2)cc1`, for which the growth inhibition was -5.1% (inactive).
With `Cc1cc(O)c2c(c1)OC(C)(C)C1=C2CC(C)CC1` (stereo not drawn), the growth inhibition was -16.1% (inactive).
For the compound `O=[C-]/C=C/c1ccccc1.[C-]#[O+].[C-]#[O+].[Fe+2].[c-]1ccccc1`, the growth inhibition is -7.1% (inactive).
As to `N#CCc1ccccc1CC#N`, the growth inhibition is 3.9% (inactive).
As to `COC1=CC2CCC3C(CCC4(C)C(OC(C)=O)CCC34)C2(C)CC1` (stereo not drawn), the growth inhibition is -13.3% (inactive).
Take `Cc1ccccc1.[C-]#[O+].[C-]#[O+].[C-]#[O+].[W]`: the growth inhibition is 24.9% (inactive).
Turning to `COc1cc2c(cc1OC)-c1c3c(cc4c1[C@H](C2)N(C)CC4)OCO3`, the growth inhibition was -14.2% (inactive).
In the case of `CCCCOCN(CCc1ccccc1)COCCCC`, the growth inhibition was 10.2% (inactive).
For the compound `O=[N+]([O-])c1ccc(N2CC2)c([N+](=O)[O-])c1`, the growth inhibition was -0.95% (inactive).
Take `CC(Cc1cccc2c1Nc1ccccc1S2)N(C)CCO` (stereo not drawn): the growth inhibition was -25.4% (inactive).
On the same count and under the same terms, the value for `COc1cc(O)c2c(O)c3c(=O)cc(C)oc3cc2c1` was -1.95% (inactive); that for `O=[N+]([O-])c1ccc(CI)cc1` was 13.4% (inactive).
Turning to `O=C(Nc1ccc(N(CCCl)CCCl)cc1)c1ccc([N+](=O)[O-])cc1`, the growth inhibition was -1.05% (inactive).
For `O=C1NC(=S)NC(=O)C1=Cc1ccccc1O`, the growth inhibition is -1.45% (inactive).
`C=C[C](=C)[Pb]([CH2]C)([CH2]C)[CH2]C`: the growth inhibition is -10.6% (inactive).
For the compound `C[CH2][Sn]([CH2]C)([S]c1nc(O)cc(=O)[nH]1)[S]c1nc(O)cc(=O)[nH]1`, the growth inhibition was 21.9% (inactive).
As to `CC(=O)C1CCC2C3CC=C4CC(OOS(=O)c5ccc(C)cc5)CCC4(C)C3CCC12C` (stereo not drawn), the growth inhibition was 22.4% (inactive).
In the case of `CC(C)CCCC(C)CCC1C(=O)NC(=S)NC1=O` (stereo not drawn), the growth inhibition was -3.05% (inactive).

The nature of another assay: NCI Yeast Anticancer Drug Screen. Data for the mlh1 rad18 strain (AID 175). The note with it: S. cerevisiae mlh1 rad18 strain growth inhibition; at 50.0 µM; stronger effect = higher value. The method, boiled down:
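Cells of a genetically altered yeast strain, deficient in DNA damage repair, were treated with compound. Their growth was then compared with that of vehicle-treated cultures to give inhibition.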
For the compound `CC1N=C(c2ccccc2)C2(c3ccccc3)C(C)N12` (stereo not drawn), the growth inhibition is 5.85% (inactive).
On to `Nc1cccc2c1Cc1cc([N+](=O)[O-])ccc1-2`, for which the growth inhibition was -1.4% (inactive).
Consider `CC(C)NC(=O)N1C2C3CCC(C)(OC3(C)C)C21` (stereo not drawn), for which the growth inhibition is -12.2% (inactive).
As for `CN/N=C(/CCN1CCCC1)CC(c1ccccc1)c1c(O)c2ccccc2oc1=O` (stereo not drawn), the growth inhibition is 37.4% (inactive).
Take `O=C(NCCN1CCOCC1)c1cc(N(CCCl)CCCl)c([N+](=O)[O-])cc1[N+](=O)[O-]`: the growth inhibition was 27.9% (inactive).
Still for that read-out and setting: under `CCOP(=O)(O)OCC` stands -49.9% (inactive); under `Clc1cccc2ccccc12`, 16.1% (inactive).
`Cc1cccc(C)c1NC(N)=S`: the growth inhibition was 3.25% (inactive).
For `CC(C(=O)c1ccccc1)N(C)C` (stereo not drawn), the growth inhibition is 5.5% (inactive).
Consider `O=C1NC(=O)C(=Cc2ccco2)C(=O)N1`, for which the growth inhibition was -3.3% (inactive).
On to `Cn1c(O)c(N=NC(N)=S)c(=O)n(C)c1=O`, for which the growth inhibition was 14.6% (inactive).
Take `Cn1c[n+](C)nn1`: the growth inhibition was -18.2% (inactive).
`CCC(=O)OC1(c2ccccc2)CCN(CCC(=O)c2ccccc2)CC1C` (stereo not drawn): the growth inhibition is 37.3% (inactive).
Turning to `NC(=O)C(Cl)c1ccccc1` (stereo not drawn), the growth inhibition is -9.15% (inactive).
As for `C1CCC(NC2CCCC2)CC1`, the growth inhibition is 13.1% (inactive).
As to `O=[As](O)(O)c1cccc(Cl)c1`, the growth inhibition is -0.9% (inactive).
For `OC12CCC[N+]1(Cc1ccccc1)CCC2` (stereo not drawn), the growth inhibition was -18.1% (inactive).
As to `NC(=O)Oc1cc(OC(N)=O)cc(N(CCCl)CCCl)c1`, the growth inhibition is 40% (inactive).
Consider `CC1N2C3(c4ccccc4)OC(c4ccccc4)(c4ccccc43)C12c1ccccc1` (stereo not drawn), for which the growth inhibition was 4.05% (inactive).
Still for that read-out and setting: the value for `O=c1c(O)c(-c2ccccc2)oc2ccccc12.[Zr]` was -7.75% (inactive); that for `CN1C(=O)C2(c3ccccc31)C1CC3C(CO1)C1C2C3(CO)CN1C#N` (stereo not drawn) was -6.8% (inactive); that for `c1ccc(OP(Oc2ccccc2)(c2ccccc2)(c2ccccc2)c2ccccc2)cc1` was -42.6% (inactive).
Same read-out and setting: under `Cc1cc(O)c2c(c1)OC(C)(C)C1=C2CC(C)CC1` (stereo not drawn) stands -21.9% (inactive).
Regarding `O=[C-]/C=C/c1ccccc1.[C-]#[O+].[C-]#[O+].[Fe+2].[c-]1ccccc1`, the growth inhibition was 7.15% (inactive).
Turning to `N#CCc1ccccc1CC#N`, the growth inhibition was 18.2% (inactive).
In the case of `COC1=CC2CCC3C(CCC4(C)C(OC(C)=O)CCC34)C2(C)CC1` (stereo not drawn), the growth inhibition was -6.8% (inactive).
For `Cc1ccccc1.[C-]#[O+].[C-]#[O+].[C-]#[O+].[W]`, the growth inhibition was -8.05% (inactive).
Regarding `COc1cc2c(cc1OC)-c1c3c(cc4c1[C@H](C2)N(C)CC4)OCO3`, the growth inhibition is -25.5% (inactive).
As to `CCCCOCN(CCc1ccccc1)COCCCC`, the growth inhibition is 25.6% (inactive).
On to `O=[N+]([O-])c1ccc(N2CC2)c([N+](=O)[O-])c1`, for which the growth inhibition was 5.45% (inactive).
Take `CC(Cc1cccc2c1Nc1ccccc1S2)N(C)CCO` (stereo not drawn): the growth inhibition was -30.1% (inactive).
Take `COc1cc(O)c2c(O)c3c(=O)cc(C)oc3cc2c1`: the growth inhibition is -5.35% (inactive).
Still for that read-out and setting: under `O=[N+]([O-])c1ccc(CI)cc1` stands 23.3% (inactive).
`O=C(Nc1ccc(N(CCCl)CCCl)cc1)c1ccc([N+](=O)[O-])cc1`: the growth inhibition was -2.6% (inactive).
Regarding `O=C1NC(=S)NC(=O)C1=Cc1ccccc1O`, the growth inhibition is -31.2% (inactive).
Same read-out and setting: the value for `C=C[C](=C)[Pb]([CH2]C)([CH2]C)[CH2]C` was 5.5% (inactive).
On to `C[CH2][Sn]([CH2]C)([S]c1nc(O)cc(=O)[nH]1)[S]c1nc(O)cc(=O)[nH]1`, for which the growth inhibition was 25.1% (inactive).
Regarding `CC(=O)C1CCC2C3CC=C4CC(OOS(=O)c5ccc(C)cc5)CCC4(C)C3CCC12C` (stereo not drawn), the growth inhibition is 24.1% (inactive).
Take `CC(C)CCCC(C)CCC1C(=O)NC(=S)NC1=O` (stereo not drawn): the growth inhibition was 32.1% (inactive).
